# HT1080NT lethal: kills 2HG-producing HT-1080-NT fibrosarcoma cells; 360,000 tested, 1.6% active; Potency, µM (titrated, usually from 46.1 µM), actives largely listed as cytotoxic; HT-1080-NT fibrosarcoma viability, CellTiter-Glo ATP luminescence, 48 h;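 note: NT is the 2HG producing partner of a matched IDH1 knockdown line; nearly all actives have a fitted effect of over 55% in size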
#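 Viability of the 2HG-overproducing fibrosarcoma line after 48 hours of compound exposure at 37 degrees C was determined by luminescence with CellTiter-Glo, and concentration-effect curves were then fitted and categorized.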
# IL-1B inflam inh: inhibitors of inflammasome signaling (IL-1 beta secretion) | THP-1 LPS/ATP IL-1B secretion, AlphaLISA, 16 h; active compounds read low | activity change, % at 57.5 µM | 360,000 tested, 4.7% active; in the data active = activity change below about -50%; inconclusive = mostly about -30% to -49%
#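 THP-1 cells pretreated 1 hr with compounds (up to 57.5 uM final), then stimulated with LPS (250 ng/mL final) plus ATP (1.25 mM final); secreted IL-1B measured by AlphaLISA after 16 hr, decreased signal indicating inhibition.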
# DT40 TDP1 CPT: DT40-hTDP1 cell growth loss with CPT | chicken DT40 Tdp1-/-;hTDP1 cells + 20 nM CPT, ATP luminescence, 48 h | Potency, µM (doses to about 46.2 µM), most hits filed as inhibitors | 420,000 tested, 12% active | AID 686979; note: nearly all actives have a fitted effect of over 55% in size
#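 Chicken DT40 Tdp1-/- cells stably complemented with human TDP1 were seeded at 400 cells/well in medium containing 20 nM camptothecin, exposed to pin-transferred compounds, and grown at 37 °C for at least 48 hr. Viability was read as ATP luminescence.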
# TDP1 cell noCPT: qHTS for Inhibitors of human tyrosyl-DNA phosphodiesterase 1 (TDP1): qHTS in cells in absence of CPT. 420,000 tested, 15% active. Potency, µM (highest dose often 46.2 µM), hits mostly inhibitors. DT40 Tdp1-/- hTDP1 cells, no CPT, ATP luminescence, 48 h; note: nearly all actives have a fitted effect of over 55% in size
#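 No-CPT arm: Tdp1-/-;hTDP1 DT40 cells (400/well) plus compounds, incubated ≥48 hr at 37 °C. Readout CellTiter-Glo luminescence.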
# HT1080 IDH1KD tx: toxicity to HT-1080 IDH1 knockdown cells (counter line); Potency, µM (titrated, usually from 46.1 µM), most hits filed as cytotoxic; HT-1080 IDH1 knockdown viability, ATP luminescence, 48 h; AID 686971; 360,000 tested, 2% active
#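 In this qHTS, HT-1080 cells depleted of IDH1 are exposed for 48 h at 37 °C to compound titrations. Toxicity is scored from CellTiter-Glo luminescence, with DMSO as full viability and medium alone as none.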
# Hits are given with their value; i = inactive; ? = inconclusive; nt = no result given; ! = not active in a repeat; [ ] = remark or other dose. Most compounds without a hit are left out; they make up all but 19% or so of the library. Unless noted, calls come from the whole dose curve; as a rule, active = well fitted curve in the direction sought with a large enough effect; inconclusive = small, poorly fitted or top-dose-only effect, or another doubt; inactive = no such curve, though single readings can be large; an effect the other way counts as inactive or inconclusive.
SMILES,HT1080NT lethal,IL-1B inflam inh,DT40 TDP1 CPT,TDP1 cell noCPT,HT1080 IDH1KD tx
CCC(C)c1ccccc1NC(=O)COC(=O)c1ccc(N2CCCC2)c([N+](=O)[O-])c1 (stereo not drawn),i,i,21µM,?,i
COC(=O)Cn1ccc2cc(S(=O)(=O)N3CCCCC3)ccc21,i,i,21µM!,?,i
O=C(CSc1n[nH]c(-c2ccc(Br)cc2)n1)NC1CCCC1,i,i,?,?,i
CCc1ccc(-c2nc3c(c(SCc4ccccc4F)n2)Cc2c(CO)cnc(C)c2O3)cc1,nt,nt,i,i,nt
Cc1cc(C)cc(NC(=O)CCN2CCOCC2)c1,i,i,i,i,i
COC(=O)c1ccc(N2C(c3ccsc3)=Cc3cc4c(cc3C2CC(=O)c2ccco2)OCO4)cc1 (stereo not drawn),?,i,21µM,15µM,?
COc1cccc(COC(=O)C2CCN(S(=O)(=O)c3ccc(C)cc3C)CC2)c1OC,i,i,i,i,i
Cn1c(-c2ccccc2F)cc2onc(-c3ccccc3)c2c1=O,i,?,?,?,i
O=C(NC(=S)Nc1ccc2oc(-c3cccnc3)nc2c1)c1cccc(Cl)c1,i,i,16µM,?,i
COc1ccc(C(=O)NCc2ccc3c(c2)OCO3)c(OC)c1,i,i,?,?,i
CC(=O)Nc1ccc(Oc2nc(-c3ccccn3)nc3ccccc23)cc1,i,-94,?,?,?
CCc1ccc(C(=O)c2cn(CC(=O)Nc3cc(OC)ccc3OC)c3ccc(C)cc3c2=O)cc1,nt,nt,i,i,nt
CCCCNC(=O)C1(C)CCN1C(=O)c1ccc2c(c1)CCO2 (stereo not drawn),i,i,i,i,i
CCCOc1ccc(F)cc1-c1cc(C(=O)NC(C)C)[nH]n1,i,i,?,?,i
O=C(Oc1cccc2cccnc12)c1cccc(-n2cnnn2)c1,i,i,?,18.4µM,i
CSc1nnc(C)c(=O)n1COC(=O)COc1ccc(Cl)cc1Cl,i,i,?,i,i
COc1ccccc1C(=O)N1CCN(c2nc3cc(C)cc(C)c3cc2C#N)CC1,i,i,23µM,21µM,i
O=C(COC(=O)/C=C/c1ccc(S(=O)(=O)N2CCOCC2)cc1)NCc1ccccc1,i,i,7.3µM,13µM,i
CCCCNc1nnc(SCC(=O)N2CCN(S(=O)(=O)c3ccc4ccccc4c3)CC2)s1,i,-54.4,?,23.1µM,i
O=C1C(=Cc2ccc(F)cc2)CCc2ccccc21,i,i,16.4µM,20.6µM,i
COc1cc(F)ccc1-c1cc(C(=O)Nc2ccc(C)c(NS(C)(=O)=O)c2)[nH]n1,i,i,?,i,i
C=CCNC(=O)N1CCCC(N2CCN(c3ccccc3OC)CC2)C1 (stereo not drawn),i,i,i,i,i
O=C(Nc1cccc(Cl)c1)Nc1nnc(-c2ccncc2)s1,?,i,7.3µM,5.8µM,10µM
Cc1ccccc1OCC(=O)NCC(=O)OCc1ccc2ccccc2c1,nt,nt,?,16µM,nt
CC(=O)c1cccc(S(=O)(=O)N2CCN(c3nc4cc(C)cc(C)c4cc3C#N)CC2)c1,i,i,15µM,?,i
SMILES,HT1080NT lethal,IL-1B inflam inh,DT40 TDP1 CPT,TDP1 cell noCPT,HT1080 IDH1KD tx
c1ccc2nc(-c3nc4ccccc4[nH]3)ccc2c1,26µM,i,?,5.2µM,13µM
CC(=O)Nc1ccc(S(=O)(=O)NCCSCc2c(Cl)cccc2Cl)cc1,i,-66,?,?,?
O=C(COC(=O)c1cnccn1)c1ccc([N+](=O)[O-])cc1,i,-54.1,23.1µM,?,i
c1cc(-c2cc3nc(NCC4CC4)ccn3n2)ccc1OCCN1CCOCC1,i,i,23µM,23µM,i
COc1ccc(-c2nc3cnc(Oc4ccccc4)nc3n(C3CC3)c2=O)cc1,nt,nt,i,i,nt
COc1ccc(N2CCN(C(=O)c3cccc(NC(=O)c4nsc5ccccc45)c3)CC2)cc1,nt,nt,15µM,12µM,nt
CCCCC(CC)C(=O)Nc1ccc(C)c(O)c1 (stereo not drawn),i,i,?,i,i
CCCCn1c(N)c(N(CC)C(=O)C2=NN(c3ccccc3)C(=O)CC2)c(=O)[nH]c1=O,i,i,i,i,i
COc1ccc(C(=O)N(Cc2sccc2C)C2CCS(=O)(=O)C2)cc1Cl (stereo not drawn),nt,nt,?,18µM,nt
COc1ccc(CNC(=O)[C@H](C)[C@@H]2C[C@@]2(C)[C@@H](NC(=O)OCc2ccccc2)c2ccccc2)cc1OC,i,i,15µM,12µM,i
CCCCNC(=O)c1ccc2nc(CC)c(N(C)Cc3cccs3)n2c1,i,-74,18µM,?,i
COCCN(C(=O)CSc1nnc(-c2ccccc2OC)o1)c1c(N)n(CC(C)C)c(=O)[nH]c1=O,i,i,i,i,i
Cc1cccc([C@@H]2[C@@H]3C(=O)N(Cc4ccccc4)C(=O)[C@@H]3[C@]3(CC(C)C)C(=O)N(c4cccc(F)c4)C(=O)N23)c1,i,i,?,?,i
COCCn1c(=NC(=O)c2sc3ccccc3c2Cl)sc2cc(S(N)(=O)=O)ccc21,i,i,?,13µM,i
CCN1CCc2c(sc(NC(=O)c3ccc(S(=O)(=O)N(CC)c4ccccc4)cc3)c2C(N)=O)C1,18.4µM,-95.8,?,14.6µM,5.8µM
COCCCNC(=O)c1cnn(-c2ncc3c(n2)-c2ccccc2CCC3)c1C,nt,nt,i[9.04 µM],i,nt
Cc1ccc(N(C(=O)C(F)(F)F)C(C(=O)NC2CCCCC2)c2cccs2)cc1 (stereo not drawn),i,i,?,?,i
CC(O)CCCCn1c(=O)c2c(ncn2C)n(C)c1=O (stereo not drawn),nt,nt,i,i,nt
Cc1c(C(=O)NCCSCc2c(F)cccc2Cl)cnn1-c1ccc(F)cc1,i,i,?,25.9µM,i
CCOC(=O)CSc1nnc(NCC(=O)OC(C)C)c(=O)[nH]1,i,i,10.3µM,23.1µM,i
COc1ccc(-n2c(SCC(=O)c3ccccc3)nc3c([nH]c4ccccc43)c2=O)cc1,nt,nt,i,i,nt
O=[N+]([O-])c1cnc2ccccc2c1,i,i,i,i,i
OCC[C@H]1C[C@@H](O)[C@H](O)[C@@]2(CCc3ccccc3O2)O1,i,i,i,i,i

# Screens as filed in PubChem.
